According to PubChem BioAssay AID1159580 (chemical genetic matrix, 2015):
Hit rate of the full screen: of about 5,500 compounds, about 2,000 (36%) were called active. Another 18% or so got no clear call; they are omitted. Rule as the data show it: active = normalized growth mostly below about 0.91 (no sharp cut-off); inconclusive = no clear call, values can overlap the other calls; inactive = mostly above about 0.92. Some of the results follow.

Experiment: chemical genetic growth profiling, strain panel (AID 1159580);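 also: tested at 20 µM; growth read once vehicle control cultures reached saturation at 30 °C; 1 = growth at the plate median or of vehicle wells; lower values mean less growth of the strain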
Settings: growth OD

Measured: normalized growth

NC(=NCCC[C@H](N)C(=O)O)NC(CCC(=O)O)C(=O)O (stereo partly drawn)
inactive: S. cerevisiae deletion strains, locus YAL021C, strain ccr4, stronger effect = lower value 1 | S. cerevisiae deletion strains, locus YAL026C, strain drs2, stronger effect = lower value 1 | S. cerevisiae deletion strains, locus YAL030W, strain snc1, stronger effect = lower value 1 | S. cerevisiae deletion strains, locus YBL061C, strain skt5, stronger effect = lower value 1.01 | S. cerevisiae deletion strains, locus YBR009C, strain hhf1, stronger effect = lower value 1 | S. cerevisiae deletion strains, locus YBR021W, strain FUR4, stronger effect = lower value 1.02 | S. cerevisiae deletion strains, locus YBR023C, strain chs3, stronger effect = lower value 1.01 | S. cerevisiae deletion strains, locus YBR171W, strain sec66, stronger effect = lower value 1.02 | S. cerevisiae deletion strains, locus YBR229C, strain ROT2, stronger effect = lower value 1.01 | S. cerevisiae deletion strains, locus YBR231C, strain swc5, stronger effect = lower value 1.01 | S. cerevisiae deletion strains, locus YBR279W, strain paf1, stronger effect = lower value 0.998 | S. cerevisiae deletion strains, locus YCL011C, strain gbp2, stronger effect = lower value 1.01 | S. cerevisiae deletion strains, locus YCL016C, strain dcc1, stronger effect = lower value 1.01 | S. cerevisiae deletion strains, locus YCL029C, strain bik1, stronger effect = lower value 1.03 | S. cerevisiae deletion strains, locus YCL061C, strain MRC1, stronger effect = lower value 0.998 | S. cerevisiae deletion strains, locus YCL069W, strain vba3, stronger effect = lower value 1.01 | S. cerevisiae deletion strains, locus YCR088W, strain abp1, stronger effect = lower value 1.01 | S. cerevisiae deletion strains, locus YDL005C, strain med2, stronger effect = lower value 1.01 | S. cerevisiae deletion strains, locus YDL035C, strain GPR1, stronger effect = lower value 1.02 | S. cerevisiae deletion strains, locus YDL040C, strain nat1, stronger effect = lower value 1.01 | S. cerevisiae deletion strains, locus YDL074C, strain BRE1, stronger effect = lower value 1.05 | S. cerevisiae deletion strains, locus YDL101C, strain DUN1, stronger effect = lower value 1.01 | S. cerevisiae deletion strains, locus YDL185W, strain tfp1, stronger effect = lower value 1.01 | S. cerevisiae deletion strains, locus YDL192W, strain arf1, stronger effect = lower value 1.02 | S. cerevisiae deletion strains, locus YDR001C, strain nth1, stronger effect = lower value 1.01 | S. cerevisiae deletion strains, locus YDR069C, strain doa4, stronger effect = lower value 1.01 | S. cerevisiae deletion strains, locus YDR101C, strain arx1, stronger effect = lower value 1.04 | S. cerevisiae deletion strains, locus YDR137W, strain rgp1, stronger effect = lower value 0.992 | S. cerevisiae deletion strains, locus YDR159W, strain sac3, stronger effect = lower value 1.01 | S. cerevisiae deletion strains, locus YDR162C, strain NBP2, stronger effect = lower value 0.977 | S. cerevisiae deletion strains, locus YDR195W, strain ref2 0.974 | S. cerevisiae deletion strains, locus YDR297W, strain sur2, stronger effect = lower value 1.01 | S. cerevisiae deletion strains, locus YDR318W, strain mcm21, stronger effect = lower value 1 | S. cerevisiae deletion strains, locus YDR334W, strain swr1, stronger effect = lower value 1.01 | S. cerevisiae deletion strains, locus YDR335W, strain msn5, stronger effect = lower value 0.995 | S. cerevisiae deletion strains, locus YDR388W, stronger effect = lower value 1.02 | S. cerevisiae deletion strains, locus YDR392W, strain spt3, stronger effect = lower value 1.02 | S. cerevisiae deletion strains, locus YDR502C, strain sam2, stronger effect = lower value 1.01 | S. cerevisiae deletion strains, locus YEL003W, strain gim4, stronger effect = lower value 1 | S. cerevisiae deletion strains, locus YEL037C, strain rad23, stronger effect = lower value 1 | S. cerevisiae deletion strains, locus YEL061C, strain CIN8 (second series), stronger effect = lower value 1 | S. cerevisiae deletion strains, locus YEL061C, strain CIN8, stronger effect = lower value 1.01 | S. cerevisiae deletion strains, locus YER015W, strain faa2, stronger effect = lower value 1.01 | S. cerevisiae deletion strains, locus YER016W, strain bim1, stronger effect = lower value 1 | S. cerevisiae deletion strains, locus YER110C, stronger effect = lower value 1.01 | S. cerevisiae deletion strains, locus YER111C, strain swi4, stronger effect = lower value 0.996 | S. cerevisiae deletion strains, locus YER155C, strain BEM2 (second series), stronger effect = lower value 1.02 | S. cerevisiae deletion strains, locus YER155C, strain BEM2, stronger effect = lower value 1.01 | S. cerevisiae deletion strains, locus YER167W, strain BCK2, stronger effect = lower value 1.02 | S. cerevisiae deletion strains, locus YFR010W, strain ubp6, stronger effect = lower value 1.01 | S. cerevisiae deletion strains, locus YGL078C, strain dbp3, stronger effect = lower value 1.02 | S. cerevisiae deletion strains, locus YGL086W, strain mad1, stronger effect = lower value 1.04 | S. cerevisiae deletion strains, locus YGL167C, strain pmr1, stronger effect = lower value 1.01 | S. cerevisiae deletion strains, locus YGL173C, strain kem1, stronger effect = lower value 1.01 | S. cerevisiae deletion strains, locus YGL227W, strain vid30, stronger effect = lower value 1.01 | S. cerevisiae deletion strains, locus YGL240W, strain doc1, stronger effect = lower value 1.02 | S. cerevisiae deletion strains, locus YGL248W, strain PDE1, stronger effect = lower value 0.999 | S. cerevisiae deletion strains, locus YGL253W, strain hxk2, stronger effect = lower value 1.01 | S. cerevisiae deletion strains, locus YGR078C, strain PAC10, stronger effect = lower value 1.01 | S. cerevisiae deletion strains, locus YGR135W, strain pre9, stronger effect = lower value 1.04 | S. cerevisiae deletion strains, locus YGR252W, strain gcn5, stronger effect = lower value 0.991 | S. cerevisiae deletion strains, locus YHR013C, strain ard1, stronger effect = lower value 1.03 | S. cerevisiae deletion strains, locus YHR027C, strain rpn1, stronger effect = lower value 1.02 | S. cerevisiae deletion strains, locus YHR030C, strain SLT2, stronger effect = lower value 1.01 | S. cerevisiae deletion strains, locus YHR079C, strain IRE1 (second series), stronger effect = lower value 1 | S. cerevisiae deletion strains, locus YHR094C, strain hxt1, stronger effect = lower value 1.01 | S. cerevisiae deletion strains, locus YHR129C, strain ARP1, stronger effect = lower value 1.01 | S. cerevisiae deletion strains, locus YHR142W, strain chs7, stronger effect = lower value 1.02 | S. cerevisiae deletion strains, locus YHR200W, strain rpn10, stronger effect = lower value 1 | S. cerevisiae deletion strains, locus YIL066C, strain RNR3, stronger effect = lower value 1.01 | S. cerevisiae deletion strains, locus YIL073C, strain SPO22, stronger effect = lower value 1.06 | S. cerevisiae deletion strains, locus YIL125W, strain kgd1, stronger effect = lower value 1.02 | S. cerevisiae deletion strains, locus YIR030C, strain dcg1, stronger effect = lower value 1.01 | S. cerevisiae deletion strains, locus YJL092W, strain hpr5, stronger effect = lower value 1.01 | S. cerevisiae deletion strains, locus YJL095W, strain BCK1 (second series), stronger effect = lower value 1.01 | S. cerevisiae deletion strains, locus YJL095W, strain BCK1, stronger effect = lower value 1.01 | S. cerevisiae deletion strains, locus YJL115W, strain asf1, stronger effect = lower value 1 | S. cerevisiae deletion strains, locus YJL129C, strain trk1, stronger effect = lower value 1.01 | S. cerevisiae deletion strains, locus YJL134W, strain LCB3, stronger effect = lower value 1.01 | S. cerevisiae deletion strains, locus YJL154C, strain vps35, stronger effect = lower value 1.01 | S. cerevisiae deletion strains, locus YJL164C, strain tpk1, stronger effect = lower value 1.01 | S. cerevisiae deletion strains, locus YJL166W, strain qcr8, stronger effect = lower value 1.01 | S. cerevisiae deletion strains, locus YJL168C, strain set2, stronger effect = lower value 1.04 | S. cerevisiae deletion strains, locus YJL187C, strain SWE1 (second series), stronger effect = lower value 1 | S. cerevisiae deletion strains, locus YJL187C, strain SWE1, stronger effect = lower value 1 | S. cerevisiae deletion strains, locus YJR043C, strain POL32, stronger effect = lower value 1 | S. cerevisiae deletion strains, locus YKL009W, strain mrt4, stronger effect = lower value 1.03 | S. cerevisiae deletion strains, locus YKL068W, stronger effect = lower value 1 | S. cerevisiae deletion strains, locus YKL085W, strain MDH1 (second series), stronger effect = lower value 1.01 | S. cerevisiae deletion strains, locus YKL085W, strain MDH1, stronger effect = lower value 1.01 | S. cerevisiae deletion strains, locus YKL160W, strain elf1, stronger effect = lower value 1.02 | S. cerevisiae deletion strains, locus YKL190W, strain CNB1, stronger effect = lower value 1.01 | S. cerevisiae deletion strains, locus YKR001C, strain vps1, stronger effect = lower value 1.06 | S. cerevisiae deletion strains, locus YKR026C, strain gcn3, stronger effect = lower value 1.01 | S. cerevisiae deletion strains, locus YKR091W, strain srl3, stronger effect = lower value 1.01 | S. cerevisiae deletion strains, locus YLL001W, strain dnm1, stronger effect = lower value 1.01 | S. cerevisiae deletion strains, locus YLL026W, stronger effect = lower value 1.01 | S. cerevisiae deletion strains, locus YLL041C, strain sdh2, stronger effect = lower value 1.01 | S. cerevisiae deletion strains, locus YLR027C, strain aat2, stronger effect = lower value 0.998 | S. cerevisiae deletion strains, locus YLR039C, strain RIC1, stronger effect = lower value 1 | S. cerevisiae deletion strains, locus YLR058C, strain SHM2, stronger effect = lower value 1.01 | S. cerevisiae deletion strains, locus YLR102C, strain apc9, stronger effect = lower value 1.02 | S. cerevisiae deletion strains, locus YLR221C, strain rsa3, stronger effect = lower value 1.02 | S. cerevisiae deletion strains, locus YLR258W, strain gsy2, stronger effect = lower value 1.01 | S. cerevisiae deletion strains, locus YLR262C, strain YPT6 (second series), stronger effect = lower value 0.996 | S. cerevisiae deletion strains, locus YLR262C, strain YPT6, stronger effect = lower value 1.02 | S. cerevisiae deletion strains, locus YLR268W, strain sec22, stronger effect = lower value 1.04 | S. cerevisiae deletion strains, locus YLR320W, strain mms22, stronger effect = lower value 1.02 | S. cerevisiae deletion strains, locus YLR330W, strain CHS5, stronger effect = lower value 1.01 | S. cerevisiae deletion strains, locus YLR342W, strain FKS1 (second series), stronger effect = lower value 1.06 | S. cerevisiae deletion strains, locus YLR342W, strain FKS1, stronger effect = lower value 1.01 | S. cerevisiae deletion strains, locus YLR357W, strain rsc2, stronger effect = lower value 1.03 | S. cerevisiae deletion strains, locus YLR370C, strain arc18, stronger effect = lower value 1.01 | S. cerevisiae deletion strains, locus YLR371W, strain rom2, stronger effect = lower value 1.02 | S. cerevisiae deletion strains, locus YLR384C, strain iki3, stronger effect = lower value 0.996 | S. cerevisiae deletion strains, locus YLR418C, strain cdc73, stronger effect = lower value 1.01 | S. cerevisiae deletion strains, locus YML016C, strain PPZ1, stronger effect = lower value 1 | S. cerevisiae deletion strains, locus YML032C, strain rad52, stronger effect = lower value 1.02 | S. cerevisiae deletion strains, locus YML120C, strain ndi1, stronger effect = lower value 1 | S. cerevisiae deletion strains, locus YML124C, strain tub3, stronger effect = lower value 1.01 | S. cerevisiae deletion strains, locus YMR058W, strain fet3, stronger effect = lower value 1.01 | S. cerevisiae deletion strains, locus YMR078C, strain ctf18, stronger effect = lower value 1.01 | S. cerevisiae deletion strains, locus YMR125W, strain sto1, stronger effect = lower value 0.999 | S. cerevisiae deletion strains, locus YMR129W, stronger effect = lower value 0.997 | S. cerevisiae deletion strains, locus YMR205C, strain PFK2, stronger effect = lower value 1.02 | S. cerevisiae deletion strains, locus YMR223W, strain ubp8, stronger effect = lower value 0.985 | S. cerevisiae deletion strains, locus YMR231W, strain pep5, stronger effect = lower value 0.989 | S. cerevisiae deletion strains, locus YMR307W, strain GAS1, stronger effect = lower value 1 | S. cerevisiae deletion strains, locus YNL067W, strain RPL9B, stronger effect = lower value 0.995 | S. cerevisiae deletion strains, locus YNL071W, strain lat1, stronger effect = lower value 1.01 | S. cerevisiae deletion strains, locus YNL153C, strain GIM3, stronger effect = lower value 0.989 | S. cerevisiae deletion strains, locus YNL209W, strain ssb2, stronger effect = lower value 1 | S. cerevisiae deletion strains, locus YNL233W, strain BNI4, stronger effect = lower value 1.03 | S. cerevisiae deletion strains, locus YNL248C, strain rpa49, stronger effect = lower value 1.01 | S. cerevisiae deletion strains, locus YNL250W, strain rad50, stronger effect = lower value 1.02 | S. cerevisiae deletion strains, locus YNL271C, strain bni1, stronger effect = lower value 0.999 | S. cerevisiae deletion strains, locus YNL298W, strain CLA4, stronger effect = lower value 1.01 | S. cerevisiae deletion strains, locus YNL307C, strain MCK1, stronger effect = lower value 1.03 | S. cerevisiae deletion strains, locus YNL322C, strain KRE1 (second series), stronger effect = lower value 1.01 | S. cerevisiae deletion strains, locus YNL322C, strain KRE1, stronger effect = lower value 1.01 | S. cerevisiae deletion strains, locus YNR049C, strain mso1, stronger effect = lower value 1.02 | S. cerevisiae deletion strains, locus YNR052C, strain pop2, stronger effect = lower value 1.01 | S. cerevisiae deletion strains, locus YOL012C, strain htz1 1.47 | S. cerevisiae deletion strains, locus YOL147C, strain pex11, stronger effect = lower value 1.02 | S. cerevisiae deletion strains, locus YOR001W, strain rrp6, stronger effect = lower value 1.02 | S. cerevisiae deletion strains, locus YOR061W, strain CKA2, stronger effect = lower value 1.01 | S. cerevisiae deletion strains, locus YOR069W, strain VPS5, stronger effect = lower value 1.01 | S. cerevisiae deletion strains, locus YOR070C, strain gyp1, stronger effect = lower value 1 | S. cerevisiae deletion strains, locus YOR080W, strain dia2, stronger effect = lower value 0.999 | S. cerevisiae deletion strains, locus YOR083W, strain WHI5, stronger effect = lower value 1 | S. cerevisiae deletion strains, locus YOR106W, strain vam3, stronger effect = lower value 1.02 | S. cerevisiae deletion strains, locus YOR136W, strain idh2, stronger effect = lower value 1.05 | S. cerevisiae deletion strains, locus YOR144C, strain elg1, stronger effect = lower value 1.02 | S. cerevisiae deletion strains, locus YOR184W, strain ser1, stronger effect = lower value 1.01 | S. cerevisiae deletion strains, locus YOR265W, strain rbl2, stronger effect = lower value 1 | S. cerevisiae deletion strains, locus YOR270C, strain vph1, stronger effect = lower value 1.02 | S. cerevisiae deletion strains, locus YOR290C, strain snf2, stronger effect = lower value 1.02 | S. cerevisiae deletion strains, locus YOR316C, strain cot1, stronger effect = lower value 1.02 | S. cerevisiae deletion strains, locus YPL051W, strain arl3, stronger effect = lower value 0.995 | S. cerevisiae deletion strains, locus YPL078C, strain atp4, stronger effect = lower value 1 | S. cerevisiae deletion strains, locus YPL106C, strain sse1, stronger effect = lower value 1.02 | S. cerevisiae deletion strains, locus YPL240C, strain hsp82, stronger effect = lower value 1 | S. cerevisiae deletion strains, locus YPR119W, strain clb2, stronger effect = lower value 1.01 | S. cerevisiae deletion strains, locus YPR141C, strain kar3, stronger effect = lower value 1.01 | S. cerevisiae deletion strains, locus YPR163C, strain tif3, stronger effect = lower value 1.02 | S. cerevisiae deletion strains, locus YPR167C, strain met16, stronger effect = lower value 1.02 | S. cerevisiae deletion strains, strain wtn01, stronger effect = lower value 1.05 | S. cerevisiae strains, strain wild type, stronger effect = lower value 1.01
